Most compounds without a hit are left out; they make up all but 7.5% or so of the library.
NPC1 prom act: NPC1 promoter activation | Huh7 NPC1 promoter luciferase reporter, 24 h | Potency, µM (titrated, usually from 9.22 µM), inactives show top-dose activation, hits mostly activators | hit rate 2.4% among 320,000 | AID 485313; note: % of control where 0% means no effect; nearly all actives have a fitted effect of over 60% in size
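Readout is luciferase luminescence, reflecting NPC1 promoter activation in stably transfected Huh7 cells after 24 h compound exposure at 37 °C in reduced-serum medium with 10% FBS.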
ELG1 genotox: inducers of genotoxicity in HEK293T ELG1-luciferase cells; Potency, µM (titrated, usually from 46 µM), for inactives: at the top dose activity change, positive = activation, actives largely listed as activators; AID 504466; hit rate 1.3% among 330,000; HEK293T ELG1-luciferase reporter, luminescence, 16 h; note: % of control where 0% means no effect; nearly all actives have a fitted effect of over 60% in size
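16 hr compound incubation (37 °C, 5% CO2) of HEK293T cells carrying luciferase-tagged ELG1; luciferase then measured by ONE-Glo luminescence after 30 min at RT.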
KinaseGlo FLuc: counter-screen: inhibitors of Kinase-Glo firefly luciferase | Q27757 | Kinase-Glo luciferase, ATP luminescence, 8 min | Potency, µM (series often up to 38.3 µM), for inactives: at the highest dose activity change, negative = inhibition, hits mostly inhibitors | hit rate 0.28% among 200,000 | AID 1379; note: % is set by controls: 0 for no effect and ±100 for the full control effect; nearly all actives have a fitted effect of over 60% in size
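Inhibition of Kinase-Glo luciferase light generation was assessed at 10 uM ATP in pH 7.2 imidazole buffer, with luminescence measured after eight minutes at ambient temperature.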
SMN2 splice up: increases expression of the SMN2 splice variant; HEK293 SMN2-luciferase splicing reporter, luminescence, 30-36 h; Potency, µM (series often up to 46.1 µM), inactives show at the top dose activity change, positive = activation, usual class: activators; hit rate 2.8% among 210,000; AID 1458; note: % of control where 0% means no effect; nearly all actives have a fitted effect of over 55% in size
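HEK293 cells carry an SMN2 […]–luciferase reporter in which exon 7 inclusion puts luciferase in frame. Cells were plated 10-12 h before compound addition, then incubated 30-36 h at 37C. ONE-Glo luminescence was read; sodium butyrate at 4.5 mM final served as control.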
FLuc counter: firefly luciferase modulation, counter-screen for miR-21 project; P08659; purified FLuc, Km substrates, luminescence inhibition; Potency, µM (highest dose often 57.5 µM), for the others: top-dose activity change, negative = inhibition, hits mostly inhibitors; hit rate 6.9% among 360,000; AID 588342;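 note: plate controls were vehicle for no effect and reference inhibitor for full effect; nearly all actives have a fitted effect of over 55% in size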
Target sequence (P08659 whole entry, looked up): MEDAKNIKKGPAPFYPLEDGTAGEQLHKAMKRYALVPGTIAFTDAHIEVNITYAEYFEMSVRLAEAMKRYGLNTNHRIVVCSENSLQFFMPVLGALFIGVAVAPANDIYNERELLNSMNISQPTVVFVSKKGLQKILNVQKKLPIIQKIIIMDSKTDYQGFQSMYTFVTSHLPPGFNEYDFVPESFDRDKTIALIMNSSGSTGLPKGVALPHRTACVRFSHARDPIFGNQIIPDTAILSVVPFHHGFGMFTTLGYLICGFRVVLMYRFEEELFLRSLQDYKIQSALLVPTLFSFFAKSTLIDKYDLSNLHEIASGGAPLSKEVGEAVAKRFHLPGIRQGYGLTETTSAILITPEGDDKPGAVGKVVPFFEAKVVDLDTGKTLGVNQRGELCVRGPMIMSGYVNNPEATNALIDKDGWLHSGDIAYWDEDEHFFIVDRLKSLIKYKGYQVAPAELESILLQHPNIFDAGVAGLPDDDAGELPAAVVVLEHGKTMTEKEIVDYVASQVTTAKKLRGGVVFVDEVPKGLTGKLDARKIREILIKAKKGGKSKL
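Purified P. pyralis luciferase, 10 nM final, with Km-level 10 uM D-luciferin and 10 uM ATP in 50 mM Tris acetate pH 7.5, 10 mM Mg acetate, 0.01% Tween-20, 0.05% BSA; 6-point qHTS titration about 60 µM downward; luminescence read.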
Rab9 prom act: activates the Rab9 promoter. AID 485297. Potency, µM (doses to about 9.22 µM), for the others: at the top dose activation, negative = inhibition, most hits filed as activators. Huh7 Rab9 promoter-luciferase reporter, luminescence, 24 h. hit rate 2.8% among 320,000; note: % of control where 0% means no effect; nearly all actives have a fitted effect of over 60% in size
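Measured in stably transfected Huh7 cells bearing a Rab9 promoter–luciferase construct: 24 h compound treatment at 37 °C, followed by luminescence detection.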
The depositor's hits bear a star; [ ] = dose if it differs, or a comment. Calls come from the whole dose curve; as a rule, active = well fitted curve in the direction sought with a large enough effect; inconclusive = small, poorly fitted or top-dose-only effect, or another doubt; inactive = no such curve, though single readings can be large; an effect the other way counts as inactive or inconclusive. Potency is the fitted concentration of half-maximal effect.

How did Cc1c(Cl)cccc1NC(=O)c1ccc2c(c1)nnn2C1CCCC1 do in these assays?
FLuc counter: -8%

What do the screens show for `COc1cc(C2NC(=O)NC(C)=C2C(=O)OC2CCCC(C)C2)cc(Br)c1O` (stereo not given)?
NPC1 prom act: -2%; ELG1 genotox: 3%; FLuc counter: 0%; Rab9 prom act: -2%

Results for c1ccc2oc(-c3[nH]ncc3CN3CCSCC3)cc2c1 ?
NPC1 prom act: 1%; ELG1 genotox: -1%; FLuc counter: -2%; Rab9 prom act: 4%

What do the screens show for `CCc1ccc2oc(-c3cc(N)ccc3Cl)nc2c1`?
NPC1 prom act: 4µM*; ELG1 genotox: 2.1µM*; KinaseGlo FLuc: -15%; SMN2 splice up: inconclusive; FLuc counter: 0.24µM*; Rab9 prom act: 2.5µM*

Results for CCSc1ccc(-c2cccc([N+](=O)[O-])c2)nn1 ?
NPC1 prom act: inconclusive; ELG1 genotox: inconclusive; KinaseGlo FLuc: -1%; SMN2 splice up: inconclusive; FLuc counter: inconclusive; Rab9 prom act: 3.2µM*

Results for CS(=O)(=O)c1ncc(Cl)c(C(=O)Nc2ccc(N3CCOCC3)cc2)n1 ?
NPC1 prom act: -43%; ELG1 genotox: inconclusive; KinaseGlo FLuc: 0%; SMN2 splice up: 26%; FLuc counter: 12µM*; Rab9 prom act: -56%

What do the screens show for `COc1ccc(NN=Nc2ccc([N+](=O)[O-])cc2)cc1`?
NPC1 prom act: inconclusive; ELG1 genotox: inconclusive; FLuc counter: 2.4µM*; Rab9 prom act: 3.5µM*

What do the screens show for `O=C(NCCc1c[nH]c2ccccc12)c1ccc(Br)o1`?
ELG1 genotox: 5%

Results for CC(=O)Nc1nonc1NC(=O)c1ccc(F)cc1 ?
NPC1 prom act: 0%; ELG1 genotox: 2%; KinaseGlo FLuc: -3%; SMN2 splice up: 18%; FLuc counter: -1%; Rab9 prom act: 22%

Results for C/C(=N/NC(=O)c1ccc2c(c1)OCO2)c1cccc(NC(=O)C(C)(C)C)c1 ?
NPC1 prom act: -7%; ELG1 genotox: 5%; KinaseGlo FLuc: 4%; SMN2 splice up: 19%; FLuc counter: 17µM*; Rab9 prom act: 3%

How did O=C(Nc1ccccc1)c1ccc2nc(-c3ccco3)c(-c3ccco3)nc2c1 do in these assays?
NPC1 prom act: -1%; ELG1 genotox: -26%; KinaseGlo FLuc: -23%; SMN2 splice up: 8%; FLuc counter: 1%; Rab9 prom act: -3%

How did O=C(NCCO)Nc1ccc2nc(-c3ccco3)c(-c3ccco3)nc2c1 do in these assays?
NPC1 prom act: -5%; ELG1 genotox: 0%; KinaseGlo FLuc: -9%; SMN2 splice up: 3%; FLuc counter: 24µM*; Rab9 prom act: -11%

What do the screens show for `Cc1ccccc1CNC(=O)C(C)n1nc(C)n2c(cc3occc32)c1=O` (stereo not given)?
SMN2 splice up: -2%; FLuc counter: -9%

Results for Cc1cc(-n2nc3ccccc3n2)c(O)c([N+](=O)[O-])c1 ?
NPC1 prom act: 2%; ELG1 genotox: 0%; FLuc counter: 2%; Rab9 prom act: -5%

How did CCOC(=O)CSc1nc(N)nc(C)c1Cl do in these assays?
NPC1 prom act: 1%; ELG1 genotox: -4%; KinaseGlo FLuc: 0%; FLuc counter: 24µM*; Rab9 prom act: -2%

Results for O=C(Nc1ccc(N2CCOCC2)cc1)c1cnsn1 ?
NPC1 prom act: inconclusive; ELG1 genotox: 0.16µM*; KinaseGlo FLuc: -21%; SMN2 splice up: 2.8µM*; FLuc counter: 0.95µM*; Rab9 prom act: inconclusive

What do the screens show for `CC(=O)c1ccc(NC(=O)Nc2cccc3ccccc23)cc1`?
NPC1 prom act: 25%; ELG1 genotox: inconclusive; FLuc counter: inconclusive; Rab9 prom act: inconclusive

Results for Cc1cccc(NC(=O)c2cnc3scc(C)n3c2=O)c1 ?
NPC1 prom act: 3.2µM*; ELG1 genotox: 16%; KinaseGlo FLuc: -2%; SMN2 splice up: 13µM*; FLuc counter: 8.5µM*; Rab9 prom act: 3.2µM*

Results for Cn1nc(C(F)(F)F)c(/C=N/OC(=O)c2ccccc2)c1Cl ?
NPC1 prom act: -2%; ELG1 genotox: 1%; KinaseGlo FLuc: -1%; SMN2 splice up: -6%; FLuc counter: inconclusive; Rab9 prom act: -7%

Results for CCC(=O)N1c2ccccc2CC1C(=O)NCc1cccc(C)c1 (stereo not given) ?
FLuc counter: -5%

What do the screens show for `CC(C)(C)c1ccc(C(=O)Nc2cccc3c(=O)[nH][nH]c(=O)c23)cc1`?
NPC1 prom act: 21%; ELG1 genotox: inconclusive; KinaseGlo FLuc: 0%; SMN2 splice up: -56%; FLuc counter: 0.85µM*; Rab9 prom act: inconclusive

How did O=C(O)COCC(=O)Nc1ccc2c(c1)ncn2CCc1ccccc1 do in these assays?
NPC1 prom act: 0%; ELG1 genotox: -1%; FLuc counter: 3%; Rab9 prom act: -8%

What do the screens show for `COc1ccc(C(=O)N2CCN(Cc3ccccc3)CC2)cc1[N+](=O)[O-]`?
NPC1 prom act: 0%; ELG1 genotox: -7%; FLuc counter: 1%; Rab9 prom act: -4%

How did COc1ccc(NC(=O)CSc2nc(O)c(C/C=C/c3ccccc3)c(=O)[nH]2)cc1 do in these assays?
SMN2 splice up: -3%; FLuc counter: 5.4µM*

How did C/C(=N\OC(=O)c1ccc(C)cc1)c1c(C)nc2cc(C)ccn12 do in these assays?
NPC1 prom act: -3%; ELG1 genotox: -4%; KinaseGlo FLuc: -2%; SMN2 splice up: -2%; FLuc counter: 0%; Rab9 prom act: -3%

How did COC(=O)Cn1c(=NC(=O)c2ccc(Cl)s2)sc2cc(C)ccc21 do in these assays?
NPC1 prom act: inconclusive; ELG1 genotox: inconclusive; KinaseGlo FLuc: -10%; SMN2 splice up: 4µM*; FLuc counter: 0.13µM*; Rab9 prom act: inconclusive

Results for O=C(/C=C/c1c(Cl)cccc1Cl)Nc1ccncc1 ?
NPC1 prom act: 26%; ELG1 genotox: inconclusive; KinaseGlo FLuc: 14%; SMN2 splice up: -22%; FLuc counter: 3µM*; Rab9 prom act: inconclusive

Results for NC(=O)N/N=C/c1cn(-c2ccccc2)nc1-c1cccs1 ?
NPC1 prom act: inconclusive; ELG1 genotox: inconclusive; KinaseGlo FLuc: inconclusive; SMN2 splice up: 18µM*; FLuc counter: 2.1µM*; Rab9 prom act: inconclusive
